Shown are actives, neighbours in structure and some others; about 7.7% of the full set was active somewhere.
Giardia FBPA inh-1 – blocks Giardia fructose-bisphosphate aldolase activity; purified Giardia FBPA; AID 2451; Potency, µM (highest dose often 59.6 µM), for the others: at the top dose activity, negative = inhibition, hits mostly inhibitors; A8B2U2; 290,000 compounds, 0.71% hits; note: potency is the fitted concentration of half-maximal effect; nearly all actives have a fitted effect of over 55% in size
Target sequence (A8B2U2 whole entry, looked up): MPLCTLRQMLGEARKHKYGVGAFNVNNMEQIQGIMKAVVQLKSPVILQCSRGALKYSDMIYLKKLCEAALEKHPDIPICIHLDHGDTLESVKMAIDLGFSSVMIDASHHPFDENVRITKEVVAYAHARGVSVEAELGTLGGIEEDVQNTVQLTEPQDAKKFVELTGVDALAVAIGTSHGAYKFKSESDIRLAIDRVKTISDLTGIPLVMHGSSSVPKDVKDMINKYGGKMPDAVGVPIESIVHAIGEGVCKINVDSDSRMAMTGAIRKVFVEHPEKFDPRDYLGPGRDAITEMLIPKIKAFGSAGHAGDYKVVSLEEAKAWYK
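Giardia FBPA (40 nM reagent) was preincubated 10 min at RT with compound (up to 57.5 uM final), then substrate plus GAPDH/TPI/NAD/arsenate coupling system with diaphorase/resazurin was added; resorufin fluorescence (525/598 nm) was read after 20 min.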
Tb PYK inh – T. brucei pyruvate kinase inhibition | Q57TT1 | TbPYK enzyme, Kinase-Glo Plus ATP luminescence, 45 min | 410,000 compounds, 0.12% hits | Potency, µM (highest dose often 76.8 µM), without a hit: top-dose activity, negative = inhibition, most hits filed as inhibitors; note: potency is the fitted concentration of half-maximal effect; nearly all actives have a fitted effect of over 50% in size
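ADP (130 uM final) triggers the TbPYK reaction after compound addition; incubation is 45 min at room temperature. Kinase-Glo Plus is then added and luminescence imaged. Normalized data are fitted to concentration-effect curves.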
Sm TGR inh – S. mansoni TGR enzyme inhibition; purified TGR, DTNB reduction, TNB absorbance 405 nm; 360,000 compounds, 3% hits; Potency, µM (highest dose often 114 µM), inactives show at the highest dose activity change, negative = inhibition, actives largely listed as inhibitors; AID 485364; Q962Y6; note: potency is the fitted concentration of half-maximal effect; nearly all actives have a fitted effect of over 60% in size
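TGR 20 nM + NADPH 100 uM (dispensed conc.), cpd preinc 15 min RT; start with NADPH (500 uM addition) then DTNB (15 mM addition). Kinetic TNB absorbance, 405 nm filter. Four-parameter Hill fit across titration.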
FMDV antiviral – antivirals against foot and mouth disease virus | FMDV antiviral cell-based qHTS | Potency, µM (series often up to 57.9 µM), without a hit: at the highest dose activity change, negative = inhibition, most hits filed as inhibitors | 410,000 compounds, 1.2% hits | AID 1159524; calls by dose curve; tested in HEK293T cells; note: read-out not given here; potency is the fitted concentration of half-maximal effect; nearly all actives have a fitted effect of over 45% in size
RE007 growth inh – less growth of the S. pombe RE007 Vpr strain. S. pombe RE007 Vpr strain, BacTiter-Glo ATP luminescence, 24 h. Potency, µM (series often up to 92.2 µM), without a hit: at the highest dose activity change, negative = less growth, hits mostly inhibitors. 360,000 compounds, 0.21% hits. AID 651644; active = well fitted falling curve with a large enough effect; inconclusive = small, poorly fitted or top-dose-only effect; inactive = no such curve, though single readings can be large or run the other way; note: potency is the fitted concentration of half-maximal effect; nearly all actives have a fitted effect of over 50% in size
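Fission yeast RE007 carrying one integrated HIV-1 vpr copy, seeded at OD 0.01 in PMG+AL medium with 23 nL pinned compound. Grown 24 h at 30 degrees; viability read by BacTiter-Glo luminescence after 5 min.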
HCMV inh – human cytomegalovirus inhibition; 410,000 compounds, 4.5% hits; activity change, negative = inhibition, % at 57.5 µM; HFF cells, HCMV-luciferase reporter, 72 h; hits give low values; in the data active = activity change below about -60%; inconclusive = no clear call, values can overlap the other calls; inactive = above about -39%
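Cell-based, HFFs, 1000 cells/well, 16 h 37C; cpds in DMSO + HCMV-luc, MOI 1 PFU/cell; 72 h 37C; OneGlo luminescence after 5 min RT; norm. to buffer vs Salinomycin 10uM.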
Giardia growth – blocks growth of Giardia lamblia trophozoites. shares compounds with Giardia FBPA inh-1. Giardia lamblia trophozoite growth inhibition. Potency, µM (series often up to 57.5 µM), inactives show top-dose activity change, negative = inhibition, most hits filed as inhibitors. 1,500 compounds, 5% hits;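 note: potency is the fitted concentration of half-maximal effect; trophozoites exposed to compound for 48 h at 37 °C; nearly all actives have a fitted effect of over 70% in size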
Mammal cell tox – counter-screen for Giardia aldolase inhibitors: mammalian cell toxicity | mammalian cell viability counter-screen, qHTS | shares compounds with Giardia FBPA inh-1 | Potency, µM (top dose mostly 57.5 µM), without a hit: at the top dose viability change, negative = toxicity, most hits filed as inhibitors | 1,500 compounds, 4% hits | AID 2786;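 note: Chinese hamster ovary cells used as mammalian cytotoxicity surrogate; viability measured as cellular ATP by luminescence; potency is the fitted concentration of half-maximal effect; compound exposure lasted 48 h before reading; nearly all actives have a fitted effect of over 60% in size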
Giardia FBPA inh-2 – confirmation of Giardia fructose-bisphosphate aldolase inhibitors; shares compounds with Giardia FBPA inh-1; purified Giardia aldolase enzyme activity, qHTS; Potency, µM (titrated, usually from 57.5 µM), for inactives: top-dose activity change, negative = inhibition, usual class: inhibitors; 1,500 compounds, 5% hits; note: potency is the fitted concentration of half-maximal effect; nearly all actives have a fitted effect of over 45% in size
Rabbit aldolase – blocks rabbit muscle aldolase in Giardia aldolase selectivity test; shares compounds with Giardia FBPA inh-1; Rabbit muscle FBPA enzyme inhibition, selectivity counter-screen; Potency, µM (titrated, usually from 57.5 µM), for the others: at the top dose activity, negative = inhibition, hits mostly inhibitors; 1,500 compounds, 4% hits; note: potency is the fitted concentration of half-maximal effect; nearly all actives have a fitted effect of over 60% in size
Target sequence (P00883 whole entry, looked up): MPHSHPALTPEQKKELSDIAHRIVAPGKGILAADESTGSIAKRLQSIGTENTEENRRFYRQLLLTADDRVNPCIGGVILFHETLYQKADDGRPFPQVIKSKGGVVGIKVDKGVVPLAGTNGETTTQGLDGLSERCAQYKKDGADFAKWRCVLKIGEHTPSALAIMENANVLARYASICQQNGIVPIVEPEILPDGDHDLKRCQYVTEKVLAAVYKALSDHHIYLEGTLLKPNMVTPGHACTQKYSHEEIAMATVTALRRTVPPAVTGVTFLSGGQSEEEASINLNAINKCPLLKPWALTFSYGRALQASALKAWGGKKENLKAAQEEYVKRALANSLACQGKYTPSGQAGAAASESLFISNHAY
GAPDH coupling – counter-screen for Giardia aldolase inhibitors: GAPDH coupling enzyme; 1,500 compounds, 6% hits; GAPDH coupling enzyme counterscreen, biochemical, qHTS; shares compounds with Giardia FBPA inh-1; Potency, µM (titrated, usually from 57.5 µM), without a hit: at the top dose activity change, negative = inhibition, usual class: inhibitors; note: potency is the fitted concentration of half-maximal effect; nearly all actives have a fitted effect of over 55% in size
* hit, by the source's call; u = inconclusive; x = no result shown; [ ] = another dose, or the depositor's remark. Unless noted, calls come from the whole dose curve; as a rule, active = well fitted curve in the direction sought with a large enough effect; inconclusive = small, poorly fitted or top-dose-only effect, or another doubt; inactive = no such curve, though single readings can be large; an effect the other way counts as inactive or inconclusive. % is set by controls: 0 for no effect and ±100 for the full control effect.

SMILES	Giardia FBPA inh-1	Tb PYK inh	Sm TGR inh	FMDV antiviral	RE007 growth inh	HCMV inh	Giardia growth	Mammal cell tox	Giardia FBPA inh-2	Rabbit aldolase	GAPDH coupling
CCOc1ccc(C(=O)Nc2c(C(=O)Nc3ccccc3OC)oc3ccccc23)cc1OCC	x	-2.0%	-6.5%	-28.9%	x	41.1	x	x	x	x	x
C=CCOC(=O)N[C@@H](c1ccccc1)[C@@H](C)[N+](=O)[O-]	0.4%	x	x	x	x	x	x	x	x	x	x
COc1ccc(CCN(Cc2nc3ccccc3c(=O)[nH]2)C(=O)c2ccco2)cc1	-0.9%	-4.4%	-13.9%	-4.1%	-10.2%	40.2	x	x	x	x	x
Cc1cccnc1NC(=S)NC(=O)c1cncc(Br)c1	9.98µM*	9.9%	39.1%	54.9%	0.0%	-14.8	-1.8%[38.3 µM]	-8.4%	0.0%	-6.0%	-1.0%
C=CCNC(=S)N1CCN(Cc2ccc3c(c2)OCO3)CC1	7.08µM*	1.5%	-8.8%	-7.4%	3.0%	-98.2*	-26.1%	5.8%	-8.4%	9.3%	-5.9%
O=c1c2ccccc2[se]n1-c1ccccc1	7.92µM*	8.91µM*	u	10.5%	-20.8%	-67.0*	20µM*	u	u	22.4µM*	-6.2%
O=C(NC(=S)Nc1ccccc1[N+](=O)[O-])c1cncc(Br)c1	7.94µM*	0.2%	20µM*	6.7%	-3.4%	-16.3	11.2µM*	-3.8%	6.3%	4.5%	9.4%
CN(C)c1ccc(/C=C2\CCCCC2=O)cc1	-3.4%	-5.4%	-1.2%	12.4%	-26.2%	7.4	x	x	x	x	x
CCn1c(CCc2ccccc2)nc2ccccc21	14.1µM*	1.8%	-18.1%	13.1%	-14.4%	22.0	-14.6%	-9.8%	-4.5%	-2.3%	-2.2%
N=C1/C(=C/c2coc3ccccc3c2=O)C(=O)N=C2SC(c3ccco3)=NN12	15.8µM*	-5.5%	10µM*	u	10µM*	x	-14.1%	3.5%	-2.1%	6.2%	10.9%
Cc1cccc2c1-c1sc(C(=O)NCc3ccc(Cl)cc3)cc1CO2	x	1.7%	9.0%	-7.3%	x	-15.9	x	x	x	x	x
CCC(=O)Nc1ccc(-c2ccc(NC(=O)CC)c(OC)c2)cc1OC	-0.1%	2.3%	x	-7.7%	11.5%	u	x	x	x	x	x
Cc1ccc(N=C2NC(=O)CC(C(=O)Nc3cc(C(F)(F)F)ccc3Cl)S2)cc1 (stereo not given)	x	5.0%	10.2%	-27.8%	x	6.6	x	x	x	x	x
Cc1ccccc1CN1CCc2nnc(C(C)NC(=O)C3CCN(C)CC3)n2CC1 (stereo not given)	x	x	x	4.3%	x	x	x	x	x	x	x
CCOc1ccccc1NS(=O)(=O)c1c(C)noc1C	12.6µM*	-2.4%	-17.5%	-1.7%	-6.1%	5.9	-27.9%	-0.5%	u	u	39.8µM*
CCOC(=O)C1CCCN(CCC(=O)Nc2ccc(Br)c(C)c2)C1 (stereo not given)	14.1µM*	4.0%	-9.1%	-4.0%	-10.9%	31.1	u	-7.7%	3.7%	7.8%	10.3%
COC(=O)c1ccc(C(NC(=O)OCc2ccccc2)/C(C)=C/[C@@H](C)C(=O)NCc2cccnc2)cc1 (stereo not given in full)	3.6%	x	x	x	x	x	x	x	x	x	x
Cn1c(=O)cc(C(=O)N/N=C/c2ccc(F)cc2)[nH]c1=O	15.8µM*	-14.2%	2.8%	21.1%	-8.0%	39.4	121.6%	13.5%	4.9%	-6.8%	6.3%
COc1ccc(-c2c(C)c3ccc(O)c(CN4CCCCC4)c3oc2=O)cc1OC	x	-7.7%	u	-5.1%	x	-10.2	x	x	x	x	x
CCOc1ccccc1CNC(=O)CCn1cccn1	x	1.1%	-0.8%	-1.2%	x	4.6	x	x	x	x	x
Cc1nccn1CCOc1ccc(Cl)cc1	25.1µM*	-3.5%	4.1%	-17.5%	5.3%	-6.8	-15.9%[10.4 µM]	10.6%	0.1%	2.2%	8.3%
Cc1c2cnn(-c3ccccc3)c(=O)c2c(C)n1CC(=O)Nc1ccccc1Br	x	-1.3%	0.6%	-13.1%	x	-17.1	x	x	x	x	x
O=C(Nc1cccc(F)c1)N1CC2(CCN(C(=O)c3cc(C(F)(F)F)cc(C(F)(F)F)c3)CC2)C1	-0.4%	1.2%	x	-10.4%	x	x	x	x	x	x	x
Cc1nc(N)sc1-c1csc(Nc2cccc(C(=O)O)c2)n1	17.8µM*	-18.3%	u	1.1%	11.3%	18.8	-22.5%	5.8%	u	31.6µM*	31.6µM*
CCOC(=O)c1ccccc1NC(=O)CN1C(=O)CC(c2ccco2)Sc2ccccc21 (stereo not given)	x	1.0%	-2.6%	40.7%	x	-29.0	x	x	x	x	x
O=C1C(=O)c2ccccc2-c2ccccc21	0.141µM*	0.0%	u	5.62µM*	u	-101.1*	12.6µM*	20µM*	1.12µM*	0.891µM*	1.12µM*
COc1cc([C@@H]2OC[C@@H]3[C@H]2CO[C@@H]3c2ccc3c(c2)OCO3)ccc1O	x	-3.2%	x	-14.0%	16.5%	-15.4	x	x	x	x	x
